Compounds without any hit were thinned out: in the full panel of roughly 83,000, 20% have a hit.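 Results are percent growth after 48 hours of single-concentration exposure. 100 means growth as in untreated cells, lower positive values show inhibition; negative values down to -100 show cell death.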 Unmarked numbers belong to inactive results. Active and inactive are the calls of the source. Rule for the calls: active = growth percent below 10; inactive = the rest.

Among the test systems are SR leukemia; RPMI-8226 leukemia; OVCAR-8 ovarian; OVCAR-5 ovarian; OVCAR-4 ovarian; SK-OV-3 ovarian; IGROV1 ovarian; OVCAR-3 ovarian; HS 578T breast; NCI/ADR-RES ovarian; T-47D breast; BT-549 breast; MDA-MB-435 melanoma; SW-620 colon; MCF7 breast; HCT-116 colon; KM12 colon; HCC-2998 colon.
Common to all, as to assay: NCI-60 one-dose screen, 48 h (100 = growth as untreated, 0 = no growth, -100 = all killed)
Conditions in all cases: 10 µM unless noted

`COc1cc(OC)c2sc(-c3ccc(-n4cncc4-c4ccc(OC)c(OC)c4)cc3)nc2c1`: the growth in the assay on SR leukemia is 50.7%; in the assay with RPMI-8226 leukemia it was 33.3%; in the assay with OVCAR-8 ovarian, 71%; in the assay with OVCAR-5 ovarian it was 79.5%; in the assay on OVCAR-4 ovarian it was 52.9%; with SK-OV-3 ovarian, 84.8%. In addition, the growth in the assay with IGROV1 ovarian was 67.2%; in the assay on OVCAR-3 ovarian, 43.7%; with HS 578T breast, 75.5%; in the assay on NCI/ADR-RES ovarian, 56.4%; in the assay with T-47D breast, 29.7%; in the assay on BT-549 breast it was 44.5%. Moreover, the growth was 53.3% in the assay with MDA-MB-435 melanoma; 55.7% in the assay on SW-620 colon; 44.5% in the assay on MCF7 breast; 40.8% with HCT-116 colon; 52.8% in the assay with KM12 colon.
Regarding `CCCC(=O)NC(c1ccc2c(c1)OCO2)c1ccc2cccnc2c1O` (stereo unspecified), the growth in the assay on SR leukemia is -16.1% (active); with RPMI-8226 leukemia, 13.1%; in the assay on OVCAR-8 ovarian it was 9.28% (active); with OVCAR-5 ovarian, 34.2%; in the assay with OVCAR-4 ovarian it was 14.5%; in the assay with SK-OV-3 ovarian it was 14.8%. For the same compound, the growth is 5.54% (active) in the assay with IGROV1 ovarian; 36.9% in the assay on OVCAR-3 ovarian; 58.6% with HS 578T breast; 3.18% (active) with NCI/ADR-RES ovarian; 19.8% with T-47D breast; 34.6% in the assay on BT-549 breast. The growth was 26.9% in the assay with MDA-MB-435 melanoma; 25.7% in the assay with SW-620 colon; 5.86% (active) with MCF7 breast; 11.8% in the assay with HCT-116 colon; 30.6% in the assay with KM12 colon.
Take `COc1ccc2c(c1)c(-c1noc(C(=O)c3cn(C)c4ccc(Br)cc34)n1)cn2C`: the growth in the assay with SR leukemia was 80.5%; in the assay with RPMI-8226 leukemia, 95.4%; in the assay on OVCAR-8 ovarian, 96.1%; in the assay with OVCAR-5 ovarian, 107%; in the assay with OVCAR-4 ovarian, 108%; in the assay with SK-OV-3 ovarian, 99.5%. Also, the growth in the assay on IGROV1 ovarian is 89.2%; with OVCAR-3 ovarian, 111%; in the assay with HS 578T breast it was 94.6%; in the assay with NCI/ADR-RES ovarian, 102%; in the assay with T-47D breast, 90%; in the assay with BT-549 breast, 99.3%. The growth in the assay with MDA-MB-435 melanoma is 114%; with SW-620 colon, 105%; in the assay on MCF7 breast, 93%; in the assay on HCT-116 colon, 92.4%; with KM12 colon it was 106%.
Take `COc1ccc(Cc2cc(-c3ccccc3)nn(Cc3ccccc3)c2=O)cc1OC`: the growth in the assay with SR leukemia was 40.2%; in the assay with RPMI-8226 leukemia, 15.2%; in the assay with OVCAR-8 ovarian, 32.3%; with OVCAR-5 ovarian it was 68.3%; in the assay with OVCAR-4 ovarian, 32.5%; with SK-OV-3 ovarian it was 74.1%. Further, the growth in the assay on IGROV1 ovarian is 47%; in the assay with OVCAR-3 ovarian it was 47.6%; in the assay on HS 578T breast, 66.6%; in the assay with NCI/ADR-RES ovarian it was 30.2%; in the assay on T-47D breast, 7.51% (active); with BT-549 breast, 14.7%. The growth in the assay with MDA-MB-435 melanoma is 43.9%; with SW-620 colon, 41%; in the assay with HCT-116 colon, 15%; in the assay on HCC-2998 colon, 60.5%; with KM12 colon, 35.2%.
For `Nc1ncnc2c1N=C(c1ccc3c(c1)OCO3)CC(c1ccc([N+](=O)[O-])cc1)N2` (stereo unspecified), the growth in the assay on SR leukemia was 45.6%; in the assay on RPMI-8226 leukemia it was 46.2%; in the assay with OVCAR-8 ovarian it was 87.3%; with OVCAR-5 ovarian, 75.8%; in the assay on OVCAR-4 ovarian, 99%; in the assay with SK-OV-3 ovarian it was 86%. In addition, the growth was 3.46% (active) in the assay with IGROV1 ovarian; 103% with OVCAR-3 ovarian; 74% in the assay with HS 578T breast; 82% with NCI/ADR-RES ovarian; 72.4% in the assay with T-47D breast; 96.2% with BT-549 breast. In addition, the growth with MDA-MB-435 melanoma is 79.8%; in the assay with SW-620 colon, 81.5%; in the assay with MCF7 breast, 63.2%; in the assay on HCT-116 colon, 66.6%; in the assay on KM12 colon, 78.4%.
Take `Cn1cc(-c2nc(-c3c[nH]c4ccncc34)cs2)c2ccccc21`: the growth with SR leukemia is -9.5% (active); in the assay with RPMI-8226 leukemia, -29% (active); with OVCAR-8 ovarian, 49.4%; in the assay with OVCAR-5 ovarian, 71.8%; in the assay with OVCAR-4 ovarian it was 52.1%; with SK-OV-3 ovarian it was 77.3%. For the same compound, the growth was 85.8% in the assay with OVCAR-3 ovarian; 90.1% with HS 578T breast; 86.4% with NCI/ADR-RES ovarian; 12.4% in the assay with T-47D breast; 84.4% in the assay with BT-549 breast; -89.9% (active) in the assay on MDA-MB-435 melanoma. Besides, the growth was -47% (active) with SW-620 colon; 4.55% (active) in the assay with MCF7 breast; -63.4% (active) in the assay on HCT-116 colon; -52.3% (active) in the assay on HCC-2998 colon; 18.7% with KM12 colon.
In the case of `CC(=O)Cc1nsc(NC(=O)c2cc(-c3cc(Cl)cc(Cl)c3)oc2C)n1`, the growth in the assay on SR leukemia is 98.3%; in the assay with RPMI-8226 leukemia, 93.5%; in the assay on OVCAR-8 ovarian, 97.8%; with OVCAR-5 ovarian, 104%; in the assay with OVCAR-4 ovarian it was 104%; with SK-OV-3 ovarian, 99.2%. Also, the growth was 106% in the assay on OVCAR-3 ovarian; 102% in the assay on HS 578T breast; 103% in the assay with NCI/ADR-RES ovarian; 88.1% in the assay with T-47D breast; 98.1% with BT-549 breast; 101% in the assay with MDA-MB-435 melanoma. The growth with SW-620 colon was 101%; in the assay with MCF7 breast, 97.4%; in the assay on HCT-116 colon, 107%; in the assay with HCC-2998 colon, 99.9%; in the assay on KM12 colon, 103%.
As for `COc1cc(CNC(=O)CCCC/C=C/C(C)C)ccc1OCc1nnc(Nc2ccc([N+](=O)[O-])cc2)o1`, the growth in the assay with SR leukemia was 64.2%; with RPMI-8226 leukemia, 52.3%; in the assay with OVCAR-8 ovarian it was 25%; with OVCAR-5 ovarian it was 101%; with OVCAR-4 ovarian, 11.3%; in the assay on SK-OV-3 ovarian it was 11.8%. For the same compound, the growth with OVCAR-3 ovarian is 77.3%; in the assay with HS 578T breast, 63.2%; in the assay on NCI/ADR-RES ovarian it was 79.6%; with T-47D breast, 48.6%; with BT-549 breast it was 108%; in the assay with MDA-MB-435 melanoma, 71.9%. Moreover, the growth in the assay with SW-620 colon is 67.3%; in the assay on MCF7 breast, 55.2%; in the assay with HCT-116 colon, 24.6%; in the assay on HCC-2998 colon, 83.6%; in the assay on KM12 colon, 71.6%.

These data come from PubChem BioAssay (NCI).
